Screening results from PubChem BioAssay.
DSG3 Ab inh: inhibitors of pemphigus antibody binding to human desmoglein-3; 310,000 compounds, 0.48% hits; DSG3-coupled beads, scFv-anti-DSG3-GFP binding, flow cytometry; hits give low values; AID 588358; binding (percent of control), % at 10 µM; P32926;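 active means binding more than 3 SD below its plate's average and above zero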;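 further: hits lower antibody fragment binding to DSG3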
PAFAH2 FP inh: PAFAH2 (human) inhibition. Q99487. recombinant PAFAH2, FP-rhodamine activity probe, fluorescence polarization. inhibition, % at 3.39 µM. 340,000 compounds, 0.99% hits;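 active means inhibition above the mean over all tested compounds plus 3 SD, cut at about 30% in these data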;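 further: inhibitors block probe labeling of enzyme so polarization drops; 0% = enzyme with DMSO and 100% = wells lacking PAFAH2 protein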
PAFAH1B2 inh: PAFAH1B2 (human) inhibition; P68402; 340,000 compounds, 1.2% hits; inhibition, % at 3.39 µM; AID 492953; recombinant PAFAH1B2, FP-rhodamine activity probe, fluorescence polarization;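 active means inhibition above the mean of all tested compounds plus 3 SD, cut at about 24% in these data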;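 further: 0% = enzyme with DMSO and 100% = wells lacking PAFAH1B2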
pPAFAH inh: pPAFAH (human) enzyme inhibition; AID 463082; Q13093; recombinant pPAFAH, FP-rhodamine probe fluorescence polarization; 330,000 compounds, 1.5% hits; inhibition, % at 3.39 µM;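 active means inhibition above the mean inhibition across the screen plus 3 SD, cut at about 25% in these data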;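 further: inhibitors block binding of the rhodamine activity-based probe so polarization drops; 0% = enzyme with DMSO and 100% = wells lacking pPAFAH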
Target sequence (Q13093 whole entry, looked up): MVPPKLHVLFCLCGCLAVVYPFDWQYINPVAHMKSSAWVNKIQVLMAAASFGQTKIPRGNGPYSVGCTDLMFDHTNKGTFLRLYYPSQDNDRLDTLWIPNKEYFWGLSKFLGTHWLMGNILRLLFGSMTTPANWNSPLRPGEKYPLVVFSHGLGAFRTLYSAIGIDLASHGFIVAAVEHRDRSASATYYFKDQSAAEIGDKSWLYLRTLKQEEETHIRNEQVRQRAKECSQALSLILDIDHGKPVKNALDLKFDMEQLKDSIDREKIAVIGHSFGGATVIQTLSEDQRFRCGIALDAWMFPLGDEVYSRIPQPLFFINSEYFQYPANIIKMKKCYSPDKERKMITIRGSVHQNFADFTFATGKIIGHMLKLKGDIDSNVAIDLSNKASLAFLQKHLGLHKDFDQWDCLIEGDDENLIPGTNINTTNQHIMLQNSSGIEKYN
PAFAH1B3 inh: inhibitors of human PAFAH1B3 | Q15102 | recombinant PAFAH1B3, FP-rhodamine probe, fluorescence polarization | inhibition, % at 3.39 µM | 340,000 compounds, 0.28% hits | AID 492972;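 active means inhibition above the screen-wide average of all tested compounds plus 3 SD, cut at about 25% in these data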;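 further: 0% = enzyme with DMSO only and 100% = wells lacking PAFAH1B3 protein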
Target sequence (Q15102 whole entry, looked up): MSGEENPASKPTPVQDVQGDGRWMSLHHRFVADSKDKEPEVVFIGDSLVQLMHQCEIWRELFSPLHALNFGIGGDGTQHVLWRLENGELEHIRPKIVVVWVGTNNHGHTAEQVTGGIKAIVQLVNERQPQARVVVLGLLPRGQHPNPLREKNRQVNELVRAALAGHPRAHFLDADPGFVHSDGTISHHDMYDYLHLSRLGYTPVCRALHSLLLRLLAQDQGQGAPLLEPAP
M18AAP inhibitor: PfM18AAP enzyme inhibition. recombinant PfM18AAP, H-Glu-NHMec fluorogenic cleavage. inhibition, % at 7.35 µM. 290,000 compounds, 1.2% hits. AID 1822;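 active means inhibition above the campaign mean inhibition over all tested compounds plus 3 SD, cut at about 28% in these data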;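 further: 0% = plate median of test compound wells and 100% = 2 mM ZnCl2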
* hit, by the source's call; . = no result given. This is a sample that favours compounds with a hit; in the whole collection about 3.8% have one here.

SMILES	DSG3 Ab inh	PAFAH2 FP inh	PAFAH1B2 inh	pPAFAH inh	PAFAH1B3 inh	M18AAP inhibitor
CN(NC1OC(=O)c2ccccc21)c1ccc(C(F)(F)F)cc1[N+](=O)[O-] (centres undefined)	83.8*	.	.	12.0	.	-16.7
O=C(COC(=O)c1cc(-c2ccco2)nc2ccccc12)NCc1ccccc1	82.0	4.1	-2.5	34.2*	0.8	-44.6
CC(Sc1ccc(Br)cc1)C(N)=O (centres undefined)	.	6.4	36.9*	4.9	3.8	-2.5
COc1ccccc1C(=O)OCC(=O)NC(=O)NC1CCCC1	105.0	10.1	4.9	-0.5	3.6	.
O=C(O)c1cccc(Nc2nc(Nc3ccccc3)nc(N3CCCC3)n2)c1	99.4	8.5	0.4	10.8	-2.1	6.0
COc1ccc(C(=O)OCC(=O)NC23CC4CC(CC(C4)C2)C3)c(O)c1	101.8	.	.	.	.	.
O=C(/C=C/c1c(F)cccc1Cl)N1CCOCC1	112.8	9.4	-0.4	4.7	4.6	-0.1
COc1cc(-c2nc(-c3ccccc3)c(-c3cccs3)[nH]2)cc(OC)c1O	101.0	20.2	17.2	32.4*	15.2	18.2
COc1ccc(S(=O)(=O)Cc2ccc(C(=O)NCCc3cc(OC)ccc3OC)o2)cc1	99.6	5.8	3.5	1.8	3.1	-9.1
CC(=O)NC(C)C12CC3CC(CC(C(=O)O)(C3)C1)C2 (centres undefined)	100.3	-0.9	-0.9	5.0	2.7	-1.4
N#Cc1ccc2nc3c(nc2c1)CCCC3	97.0	-6.5	0.8	-1.2	5.9	2.0
O=C(CSC1=Nc2ccccc2C2CC=NN12)Nc1ccc(F)cc1Cl (centres undefined)	29.8*	-5.8	2.8	-0.2	9.1	3.6
O=C(NCCS(=O)(=O)N1CCCCC1)c1ccccc1	105.5	-2.6	2.1	1.5	10.0	.
Cn1c2nc(=O)n(-c3ccccc3)c(=O)c-2nc2c1CCCC2	100.9	.	.	.	.	.
COc1ccc(/C=C/C(=O)CC(O)(c2ccccc2)C(F)(F)F)cc1 (centres undefined)	93.3	10.0	25.5*	-4.0	10.2	5.8
COc1ccc(OC)c(/C=N/NC(=S)NCCc2ccccc2)c1	61.8*	5.7	4.1	.	-4.2	0.3
C=CCN(C(=O)c1ccc(Cl)cc1)c1ccccc1C(=O)NCC(=O)O	110.1	9.3	8.6	4.6	10.9	-4.5
COc1cc(SC)ccc1C(=O)NC1CCCCC1	103.3	0.0	10.3	2.9	8.1	-3.7
CC(C)Oc1ccc(C(=O)Nc2ccc(NC(=O)c3ccco3)c(Cl)c2)cc1	54.1*	-1.7	1.7	-3.2	-0.3	-0.6
CCOC(=O)Cc1csc(N/N=C\c2ccc(N(C)C)cc2)n1	91.9	-6.7	2.8	-5.2	2.1	38.4*
O=C(N/N=C/c1c[nH]c2ccccc12)c1sc2ccccc2c1Cl	108.3	13.6	6.0	25.4*	12.2	3.3
C[C@H](NS(=O)(=O)OCC(Cl)(Cl)Cl)C1CC1c1ccccc1 (some centres undefined)	97.7	5.0	31.8*	26.1*	-7.2	-9.8
O=C(COC(=O)c1ccccc1)NCCCCc1ccccc1	100.4	.	.	.	.	.
CCOC(=O)c1ccc(NC(=O)c2c(Cl)cc(C)nc2C)cc1	119.2	4.8	4.7	0.2	1.7	5.3
CC1CCN(C(=O)CN(c2cccc(F)c2)S(C)(=O)=O)CC1	99.7	3.8	-0.9	4.0	0.2	-1.9
SMILES	DSG3 Ab inh	PAFAH2 FP inh	PAFAH1B2 inh	pPAFAH inh	PAFAH1B3 inh	M18AAP inhibitor
Cc1ccc(CNC(=O)c2ccc(Cn3cc(-c4ccc(C)cc4)nc3-c3ccncc3)cc2)cc1	100.1	1.1	2.5	1.4	-6.9	-8.8
Cc1nnc(SCC(=O)Nc2cc(C(N)=O)cc(C(N)=O)c2)n1-c1ccccc1	101.5	1.8	28.3*	3.0	-2.2	0.1
C[C@H](OC(=O)NCc1ccc(C(F)(F)F)cc1)[C@@H]1O[C@@]2(C)CCC[C@@H]1O2	101.5	0.2	25.0*	-1.6	-0.7	.
Cc1cccc(-n2c(SCC(=O)Nc3ncc(Cl)cc3Cl)nc3ccccc32)c1	97.2	-6.6	-2.6	6.9	3.9	5.2
CNc1ccccc1C(=O)OCC(=O)N1CCc2ccccc2C1	102.2	.	.	.	.	.
CCNC(=O)COC(=O)/C=C/c1cccs1	.	16.1	8.9	-1.6	8.4	3.2
CC(C)(C)OC(=O)NN=C(c1ccc(O)cc1)c1ccc(O)cc1	.	-2.2	18.1	9.9	2.0	10.2
Fc1cccc(CSc2ncnc3c2oc2ccccc23)c1	107.3	-1.8	0.8	4.6	10.4	-2.2
COc1ccc(-n2nc3c(c2NC(=O)C(C)Oc2ccccc2)CS(=O)(=O)C3)cc1 (centres undefined)	106.1	-5.9	1.1	3.9	7.1	-2.6
Cc1ccc(S(=O)(=O)NC(CC(C)C)C(=O)Nc2ccncc2)cc1 (centres undefined)	92.7	6.7	24.7*	1.6	-3.9	.
COc1cccc(/C=N/Nc2snc(SC)c2C#N)c1O	102.6	33.1*	14.6	29.2*	14.3	9.0
Cc1cc(NCC(=O)Nc2ccc(C)c(S(=O)(=O)N3CCOCC3)c2)ccc1Br	107.5	.	.	.	.	.
COc1ccccc1Nc1nc(-c2sc(N)nc2C)cs1	101.2	13.2	6.9	26.5*	16.1	18.4
Cc1nnc(SCc2c(Cl)cccc2Cl)n(N)c1=O	103.9	7.3	1.2	0.8	10.1	10.9
COc1cccc(Nc2nc(-c3sc(C)nc3C)cs2)c1	115.8	7.5	7.8	11.9	11.8	-1.6
CN(CC(=O)NC(=O)NC1CCCCC1)CC(=O)Nc1ccc(Cl)cc1	102.2	1.0	24.4*	4.5	1.8	.
COc1ccc(NC(=O)c2c3c(nc4ccccc24)CCC3)cc1S(=O)(=O)N1CCOCC1	98.2	-0.1	1.5	26.1*	5.8	-5.8
CCc1nnc(NC(=O)CC23CC4CC(CC(Br)(C4)C2)C3)s1	97.6	1.6	26.7*	9.2	9.9	-1.6
Cc1ccc2nsnc2c1NC(=O)COc1ccccc1F	84.8	3.7	2.4	-3.3	7.1	-0.2
CC(=O)CCc1ccc(Oc2nc(-c3cccnc3)nc3ccccc23)cc1	103.6	2.8	2.3	24.6*	2.9	9.1
COc1ccc(Cl)cc1NC(=O)CN(C)C(=O)c1cc2c(s1)CCC(C)C2 (centres undefined)	102.5	-4.6	-3.0	2.2	0.4	.
O=C(COc1ccc(S(=O)(=O)Nc2ccccc2)cc1)N1CCOCC1	.	5.1	-2.4	27.3*	2.8	3.7
COc1ccccc1NCC(O)COc1ccc(C(C)(C)C)cc1 (centres undefined)	.	6.2	6.9	9.0	10.4	-0.4
